Screens: PubChem BioAssay, National Center for Advancing Translational Sciences (NCATS)
This is a sample that favours compounds with a hit; in the whole collection about 15% have one here.
Gal4-VP16 FLuc: VP16 counterscreen qHTS for inhibitors of ROR gamma transcriptional activity; Drosophila S2 Gal4-VP16 UAS-luciferase, luminescence, 20 h; Potency, µM (doses to about 53.6 µM), for the others: at the highest dose activity, negative = inhibition, usual class: inhibitors; hit rate 3.5% among 310,000; AID 2546, 2010;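 note: Gal4-VP16 expression switched on by copper sulfate through the metallothionein promoter; nearly all actives have a fitted effect of over 50% in size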
TDP1 cell CPT: qHTS for Inhibitors of human tyrosyl-DNA phosphodiesterase 1 (TDP1): qHTS in cells in presence of CPT; chicken DT40 Tdp1-/-;hTDP1 cells + 20 nM CPT, ATP luminescence, 48 h; Potency, µM (doses to about 46.2 µM), without a hit: top-dose activity change, negative = growth inhibition, hits mostly inhibitors; hit rate 12% among 420,000; AID 686979, 2013; note: nearly all actives have a fitted effect of over 55% in size
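Chicken DT40 Tdp1-/- cells stably complemented with human TDP1 were seeded at 400 cells/well in medium containing 20 nM camptothecin, exposed to pin-transferred compounds, and grown at 37 °C for at least 48 hr. Viability was read as ATP luminescence.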
12-LOX inh: Primary qHTS assay for inhibitors of human arachidonate 12S-lipoxygenase (ALOX12): Round 2 | Polyunsaturated fatty acid lipoxygenase ALOX12 (Homo sapiens), P18054 | purified 12hLO, xylenol orange hydroperoxide absorbance | Potency, µM (top dose mostly 108 µM), without a hit: top-dose activity change, negative = inhibition, usual class: inhibitors | hit rate 1.1% among 580,000
Target sequence (P18054 whole entry, looked up): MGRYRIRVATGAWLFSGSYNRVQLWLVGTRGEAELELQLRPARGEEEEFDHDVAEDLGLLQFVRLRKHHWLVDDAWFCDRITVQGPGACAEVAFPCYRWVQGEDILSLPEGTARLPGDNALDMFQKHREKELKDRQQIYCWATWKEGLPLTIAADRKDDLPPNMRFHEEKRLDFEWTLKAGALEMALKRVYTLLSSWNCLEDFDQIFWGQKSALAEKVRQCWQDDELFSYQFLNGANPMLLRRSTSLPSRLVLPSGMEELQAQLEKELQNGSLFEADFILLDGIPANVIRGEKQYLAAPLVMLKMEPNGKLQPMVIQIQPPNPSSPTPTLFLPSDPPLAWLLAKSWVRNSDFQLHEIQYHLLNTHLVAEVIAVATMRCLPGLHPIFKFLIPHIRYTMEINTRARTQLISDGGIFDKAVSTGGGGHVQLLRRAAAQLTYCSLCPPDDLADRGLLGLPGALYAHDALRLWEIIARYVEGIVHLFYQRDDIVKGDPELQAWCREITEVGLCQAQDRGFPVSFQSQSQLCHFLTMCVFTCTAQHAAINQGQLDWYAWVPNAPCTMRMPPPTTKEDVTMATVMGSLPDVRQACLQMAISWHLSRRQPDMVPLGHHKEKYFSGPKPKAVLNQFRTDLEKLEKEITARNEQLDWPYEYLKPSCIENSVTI
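Purified human 12hLO at 150 nM in 25 mM Hepes, 0.01% Triton X-100, pH 7.0, preincubated 15 min at room temperature with compound. Reaction started with 40 uM arachidonic acid, 30 min at room temperature. Hydroperoxide measured by Fe-xylenol orange, 573/405 nm absorbance ratio.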
RORgamma inh: qHTS for inhibitors of ROR gamma transcriptional activity. Nuclear receptor ROR-gamma (Mus musculus), P51450. Drosophila S2 Gal4-RORgamma UAS-luciferase reporter, 20 h. Potency, µM (titrated, usually from 53.6 µM), for inactives: at the top dose activity change, negative = inhibition, usual class: inhibitors. hit rate 5.4% among 310,000; note: nearly all actives have a fitted effect of over 60% in size
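Drosophila S2 cells stably expressing Gal4-DBD/mouse RORγ fusion under metallothionein promoter plus UAS-luciferase; compound 1 h, then 700 uM CuSO4 induction for 20 h at ambient temperature; inhibition read as reduced luminescence.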
ELG1 DNA repair: qHTS screen for small molecules that inhibit ELG1-dependent DNA repair in human embryonic kidney (HEK293T) cells expressing luciferase-tagged ELG1. hit rate 2.3% among 330,000. HEK293T ELG1-luciferase reporter, luminescence, 16 h; DNA damage induced by 5-fluorouridine. AID 504467, 2011. Potency, µM (titrated, usually from 46.1 µM), for inactives: at the top dose activity change, negative = inhibition, most hits filed as inhibitors; note: nearly all actives have a fitted effect of over 55% in size
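Luminescence from the luciferase reporter, measured 30 min after ONE-Glo reagent at room temperature, was the read-out. Beforehand, 2,000 cells per well were exposed for 16 hr at 37 °C to 5-fluorouridine together with compound or vehicle.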
DT40 TDP1 no CPT: qHTS for Inhibitors of human tyrosyl-DNA phosphodiesterase 1 (TDP1): qHTS in cells in absence of CPT | DT40 Tdp1-/- hTDP1 cells, no CPT, ATP luminescence, 48 h | Potency, µM (series often up to 46.2 µM), without a hit: top-dose activity change, negative = growth inhibition, usual class: inhibitors | hit rate 15% among 420,000 | AID 686978, 2013; note: nearly all actives have a fitted effect of over 55% in size
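DT40 Tdp1-/-;hTDP1 cells, no CPT (DMSO vehicle only), 400 cells/well; compounds pin-transferred; ≥48 hr, 37 °C; CellTiter-Glo 30 min RT dark, luminescence read.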
Starred values were filed as active, the others as inactive; ? = inconclusive; nt = no result given; [ ] = remark or other dose. Calls come from the whole dose curve; as a rule, active = well fitted curve in the direction sought with a large enough effect; inconclusive = small, poorly fitted or top-dose-only effect, or another doubt; inactive = no such curve, though single readings can be large; an effect the other way counts as inactive or inconclusive. % is set by controls: 0 for no effect and ±100 for the full control effect; potency is the fitted concentration of half-maximal effect.

SMILES | Gal4-VP16 FLuc | TDP1 cell CPT | 12-LOX inh | RORgamma inh | ELG1 DNA repair | DT40 TDP1 no CPT
COc1ccccc1-c1cc2c(nc1-c1ccccc1)nc(C(=O)NCCN(C)C)n2C | nt | nt | -3.3%[176 µM] | nt | nt | nt
CC(C)Cn1c(N)c(C(=O)COC(=O)c2cccn2C)c(=O)n(C)c1=O | nt | 14.6µM* | 88.0% | nt | 9.2µM* | 16.4µM*
O=C(COC(=O)c1ccccc1Cc1ccccc1)Nc1ccc(SC(F)F)cc1 | -7.9% | ? | -3.8% | 22.5% | ? | ?
O=C(NCCc1ccccc1)C(=O)NCC(c1cccnc1)N1CCN(c2ccccc2)CC1 (centres undefined) | nt | 20.6µM* | -0.4% | nt | nt | 16.4µM*
CNC(=O)N1CCC(C2CCN(C(=O)CCc3cccc(OC)c3)C2)CC1 (centres undefined) | nt | nt | 15.7% | nt | nt | nt
COc1ccc(C(=O)NNC(=S)Nc2ccccc2)cc1 | -11.5% | 8.7% | -2.5% | -34.3% | ? | -7.5%
CN1CCN(C(=O)CCN2C(=O)/C(=C/c3ccccc3Cl)SC2=S)CC1 | -0.6% | 16.4µM* | -5.4% | 17.8µM* | -3.6% | 11.6µM*
O=C(C1=C[C@H](c2csc3ccccc23)C[C@H](OCCCCO)O1)N1CCN(Cc2ccccc2)CC1 | -13.3% | 25.9µM* | 12.7% | -2.6% | 1.6% | ?
COc1ccc2nc(NC(=O)c3nn(C(C)C)c(=O)c4ccccc34)sc2c1 | nt | nt | -0.2% | nt | nt | nt
COc1cccc(N2CCN(c3ncnc4onc(-c5ccc(Cl)cc5)c34)CC2)c1 | nt | ? | -13.2% | nt | nt | 16.4µM*
COC(=O)c1c(NC(=O)C(C)(C)C)sc2c1C(C(=O)OC)CC2 (centres undefined) | 5.9% | 2.1% | 0.0% | 39.1% | ? | ?
CCOC(=O)C1Cn2c(nc3c(c2=O)C(C)(C)Cc2ccccc2-3)S1 (centres undefined) | 8.1% | -13.3% | ? | 5.0% | ? | 15.8µM*
CCCCN(CC)C(=O)c1nn(-c2ccc(OC)cc2)c(=O)c2c1c1ccccc1n2C | nt | ? | -18.7% | nt | nt | 23.1µM*
CC(C)n1nnnc1SCC(=O)c1ccc2c(c1)OCCO2 | -28.8% | ? | ? | -17.4% | ? | ?
COCCN1C(=O)c2ccccc2C(C(=O)Nc2nc(C)c(C)s2)C12CCCCC2 (centres undefined) | nt | nt | 35.7% | nt | nt | nt
CCn1cnnc1CCNC(=O)c1cc(=O)n(C)c(=O)n1C | nt | nt | 5.1% | nt | nt | nt
O=C1c2cccc3c([N+](=O)[O-])ccc(c23)C(=O)N1c1ccc(Cl)cn1 | 7.94µM* | 3.26µM* | -34.9% | ? | ? | 3.66µM*
Cn1nc(-c2ccc(Cl)cc2)c2cc(C(=O)N3CCN(c4ccccc4)CC3)sc21 | 7.5% | ? | ? | 1.0% | ? | ?
O=C(NC1CC1)c1cccc(NC(=O)c2cnn(-c3ccccc3)n2)c1 | nt | 23.1µM* | 24.7% | nt | 11.6µM* | 16.4µM*
O=S(=O)(c1cccs1)N1CC(c2noc(C3CCCN3CC3CC3)n2)C1 (centres undefined) | nt | nt | -4.6% | nt | nt | nt
